From PubChem
In the library only some 19% were active in any assay of this set; here they are far more common.
MCF10A rerep: DNA re-replication induction in MCF 10a cells; MCF 10A DNA re-replication, Hoechst nuclear intensity, 48 h; Potency, µM (highest dose often 46.1 µM), without a hit: top-dose activity, positive = re-replication, hits mostly activators; actives 2.9% (n = 350,000); AID 624296; note: potency is the fitted concentration of half-maximal effect; % of control where 0% means no effect; nearly all actives have a fitted effect of over 50% in size
TDP1 cell noCPT: qHTS for Inhibitors of human tyrosyl-DNA phosphodiesterase 1 (TDP1): qHTS in cells in absence of CPT; Potency, µM (titrated, usually from 46.2 µM), for the others: at the highest dose activity change, negative = growth inhibition, actives largely listed as inhibitors; DT40 Tdp1-/- hTDP1 cells, no CPT, ATP luminescence, 48 h; actives 15% (n = 420,000); note: potency is the fitted concentration of half-maximal effect; % is set by controls: 0 for no effect and ±100 for the full control effect; nearly all actives have a fitted effect of over 55% in size
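Seeded 400 DT40-hTDP1 cells/well (vehicle DMSO, no 20 nM CPT); pinned compounds; ≥48 hr at 37 °C; CellTiter-Glo luminescence as viability measure.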
IL1B secr inh: inhibitors of inflammasome signaling (IL-1 beta secretion); actives 4.7% (n = 360,000); THP-1 LPS/ATP IL-1B secretion, AlphaLISA, 16 h; hits give low values; activity change, % at 57.5 µM; in the data active = activity change below about -50%; inconclusive = mostly about -30% to -49%; note: % is set by controls: 0 for no effect and ±100 for the full control effect
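Secreted IL-1B measured by AlphaLISA bead assay after 16 h compound exposure of THP-1 cells; compounds (final up to 57.5 uM) added 1 h before LPS (250 ng/mL) and ATP (1.25 mM) stimulation; lower signal means less secretion.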
DT40 TDP1 CPT: DT40-hTDP1 cell growth loss with CPT; AID 686979; Potency, µM (highest dose often 46.2 µM), inactives show at the top dose activity change, negative = growth inhibition, actives largely listed as inhibitors; actives 12% (n = 420,000); chicken DT40 Tdp1-/-;hTDP1 cells + 20 nM CPT, ATP luminescence, 48 h; note: potency is the fitted concentration of half-maximal effect; % is set by controls: 0 for no effect and ±100 for the full control effect; nearly all actives have a fitted effect of over 55% in size
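Chicken DT40 Tdp1-/- cells stably complemented with human TDP1 were seeded at 400 cells/well in medium containing 20 nM camptothecin, exposed to pin-transferred compounds, and grown at 37 °C for at least 48 hr. Viability was read as ATP luminescence.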
Chronic BCR inh: chronic active BCR signaling inhibition. ABC-DLBCL IkBa-CBG/CBR reporter, luminescence ratio, 4 h. Potency, µM (highest dose often 46.1 µM), without a hit: at the top dose activity change, negative = inhibition, usual class: inhibitors. actives 0.05% (n = 340,000). AID 493014; active = well fitted inhibition curve with a large enough effect in the signal ratio, with a control signal flat, not every such curve was filed as active; inconclusive = small, poorly fitted or top-dose-only effect, or effect the other way, or a change in a side signal; the % refers to the signal ratio;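 note: potency is the fitted concentration of half-maximal effect; plate controls were basal doxycycline-induced cells for no effect and cells given 10 µM MG132 for full effect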
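Compounds up to 46 uM were incubated four hours with TMD8 cells whose green CBG68 luciferase is fused to IkappaBalpha; red CBR luminescence normalised the signal, and concentration-effect curves were fitted to fusion, red and ratio data.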
SW480 rerep: induces DNA re-replication in SW480 colon adenocarcinoma cells | SW480 DNA re-replication, Hoechst DNA content imaging, 48 h | Potency, µM (top dose mostly 46.1 µM), for inactives: top-dose re-replication activation, hits mostly activators | actives 1.8% (n = 340,000); note: potency is the fitted concentration of half-maximal effect; % of control where 0% means no effect; nearly all actives have a fitted effect of over 55% in size
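Image-based DNA-content assay: after two days of treatment, nuclei were labelled with the DNA dye Hoechst and imaged, and hits were compounds raising the count of nuclei showing high fluorescence intensity.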
* hit, by the source's call; ? = inconclusive; / = no result given; [ ] = another dose, or the depositor's remark. Unless noted, calls come from the whole dose curve; as a rule, active = well fitted curve in the direction sought with a large enough effect; inconclusive = small, poorly fitted or top-dose-only effect, or another doubt; inactive = no such curve, though single readings can be large; an effect the other way counts as inactive or inconclusive.

SMILES | MCF10A rerep | TDP1 cell noCPT | IL1B secr inh | DT40 TDP1 CPT | Chronic BCR inh | SW480 rerep
O=C(CC1(O)C(=O)N(Cc2ccccc2)c2ccccc21)c1ccncc1 (centres undefined) | ? | 3.7µM* | 41 | 3.7µM* | -16% | -1%[9.22 µM]
O=C(COc1ccccc1)NCC(=O)Nc1cccc(S(=O)(=O)NC2=NCCC2)c1 | 1% | -9% | 117 | 1% | -9% | -7%
COc1ccc(-n2cc(C(=O)OCc3ccc(Cl)cc3)c3ccccc3c2=O)cc1 | / | -1% | / | -7% | / | /
CC[C@H]1C(O)C[C@H]2CCN3C(=O)CCC[C@H]1[C@H]23 (some centres undefined) | 14% | 1% | 40 | -4% | 2% | -12%
Cc1nc(-c2ccc(F)cc2)sc1CCNC(=O)c1ccccc1 | / | 23µM* | / | 15µM* | -5% | /
CN(CCCNC(=O)c1ccccc1F)CCCNC(=O)c1ccccc1F | 3% | 3% | 7 | 7% | 1% | -4%
N#CC1=C(N)OC2=C(CCc3ccccc32)C1c1ccccc1Cl (centres undefined) | 2.9µM* | 4.6µM* | -73* | 4.6µM* | ? | 8.2µM*
COc1cc(-c2nc3cnccn3c2Nc2ccccc2)ccc1O | ? | 18µM* | 156 | 23µM* | ? | 1%
O=[N+]([O-])c1nn(-c2ccc3c(c2)OCCO3)n(O)c1=NC1CCCC1 | 17% | ? | ? | 18µM* | ? | 5%
CCOC(=O)N1CCC(NC(=O)c2cc(C(=O)NCc3ccc(F)cc3)ccc2CO)CC1 | -32% | 12µM* | 16 | ? | 3% | -4%
CC1CN(C(=O)COc2coc(CN3CCc4ccccc4C3)cc2=O)CC(C)O1 (centres undefined) | 0% | 5% | 15 | 5% | 1% | -4%
Cc1ccccc1-n1c(SCC(=O)NC2CC2)nc2ccccc2c1=O | / | 16µM* | -21 | ? | / | /
Cc1cc(NC(=O)c2ccc3c(c2)OCCO3)ccc1NC(=O)c1cc2ccccc2o1 | 14% | 4.6µM* | 84 | 5.8µM* | ? | 22%
O=C(CN1CCN(c2ccccc2O)CC1)Nc1cccnc1Cl | 7% | -13% | -10 | -22% | -17% | ?
COc1ccc(C(C)(O)c2nc(-c3ccc(S(C)(=O)=O)cc3)cs2)cc1 (centres undefined) | / | 23µM* | -5 | ? | / | /
Fc1ccc(C(c2ccc(F)cc2)N2CCN(C/C=C/c3ccccc3)CC2)cc1 | 23µM* | 23µM* | -12 | 3.7µM* | -1% | ?
CCOc1ccc(-n2cc(-c3ccccc3)c3c(NCc4ccccc4)ncnc32)cc1 | / | ? | / | ? | 17% | /
COC(=O)[C@]1(Cc2ccccc2)N[C@H](CN(C)C(=O)Nc2ccc(Cl)cc2)[C@@H]2C(=O)N(Cc3ccccc3)C(=O)[C@@H]21 | ? | ? | -64* | 21µM* | 8% | -14%
O=C(c1cccc(C(F)(F)F)c1)C1CCCN(Cc2cccc(OCCO)c2)C1 (centres undefined) | 0% | 10µM* | -62* | ? | -7% | 11%
CCOCCn1ccc2c(OCC(=O)Nc3ccc(OC(F)(F)F)cc3)cccc2c1=O | / | ? | / | -26% | ? | /
Cc1nnsc1C(=O)Nc1ccc(S(=O)(=O)N2CCCC(C)C2)cc1 (centres undefined) | 2% | ? | ? | ? | 2% | ?
CN(CCO)c1ccc(C=NNc2ccc([N+](=O)[O-])cc2S(=O)(=O)Nc2ccccc2C(=O)O)cc1 | ? | -17% | -9 | 2% | 1% | ?
COc1cc(/C=C/C(=O)Nc2ccc(S(=O)(=O)Nc3ncccn3)cc2)ccc1OCC#N | 25% | ? | -18 | 1% | / | -5%
CN1C(=O)NC(=O)C1c1ccccc1 (centres undefined) | -30% | -21% | -8 | 3% | / | -4%
Cc1oc(-c2ccccc2F)nc1CS(=O)CC(=O)NC1CCCC1 (centres undefined) | -2% | 21% | 14 | -1% | 1% | 8%
SMILES | MCF10A rerep | TDP1 cell noCPT | IL1B secr inh | DT40 TDP1 CPT | Chronic BCR inh | SW480 rerep
C=CCn1c(SCc2csc(-c3ccc(C)cc3)n2)nnc1-c1ccccc1OC | ? | 18µM* | ? | 12µM* | -9% | /
CC(=O)C1=CCC(c2ccc(Cl)cc2)N(S(=O)(=O)c2ccccc2C)C1 (centres undefined) | / | 23µM* | -19 | 29µM* | / | /
CCCCN(C)C(=O)c1ccc(Nc2nc(C(N)Cc3ccc(C(F)(F)F)cc3)cs2)nc1 (centres undefined) | / | 12µM* | -30 | 8.2µM* | / | /
CCC(C)n1c(SCC(=O)NC2CC2)nc2ccccc2c1=O (centres undefined) | / | ? | 0 | ? | / | /
Cc1cc(C)cc(OCC(=O)N(Cc2ccccc2)C2CCS(=O)(=O)C2)c1 (centres undefined) | 2% | -11% | -12 | 7% | -10% | -9%
Cc1ccc(S(=O)(=O)N2CCN(C(=O)COC(=O)/C=C/c3ccccc3[N+](=O)[O-])CC2)c(C)c1 | 7% | ? | 24 | ? | -1% | ?
CCOC(=O)C1=C(O)C(=O)NC(c2ccccc2)=C(OC2CCCCC2)C1 | 3% | 23µM* | 12 | ? | 3% | -1%
CCN(CC)C(=O)c1sc(NC(=O)c2cc(-c3ccc(C)s3)nc3ccccc23)c(C(=O)OC)c1C | 21% | 23µM* | -3 | ? | 0% | 0%[9.22 µM]
O=C(CN1C(=O)NC2(CCCC2)C1=O)Nc1nc(-c2ccc(F)c(F)c2)cs1 | ? | ? | -17 | 12µM* | 6% | 12%
O=[N+]([O-])c1ccccc1-c1ccc(C(=S)N2CCCCC2)o1 | 19% | ? | -14 | -18% | ? | -10%
O=C(c1cc(COc2ccc(F)cc2Cl)on1)N1CCCCC1c1cccnc1 (centres undefined) | ? | 13µM* | ? | 16µM* | 0% | 1%
CCOC(=O)[C@@H]1[C@H]2COc3ccccc3[C@H]2N2C(=O)N(c3ccc(Cl)cc3)C(=O)[C@@]12C | -3% | ? | 12 | ? | -2% | 28%
C[C@@H]1CN([C@H](C)CO)C(=O)CCCn2cc(nn2)CO[C@H]1CN(C)C(=O)c1ccc2ccn(C)c2c1 | / | 32% | -2 | 3% | / | /
